Here are results for ten molecules from the supplement of paper PMC9135407.

Counter-ions that a name gives are not always drawn.

The subject of the test is primary human hepatic stellate cells (donor 1). Kind of test: ACTA2 mRNA fold change vs DMSO (normalised to PSMB2); higher = more ACTA2 expression. The conditions noted are these: 48 h. The procedure:
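Secondary qRT-PCR screen in primary human HSCs (donor 1), 384-well plates, with compounds dispensed in quadruplicate and incubated for 48 h. Cells-to-CT lysates were used for multiplexed TaqMan qPCR of ACTA2 or COL1A1 with PSMB2 as reference. Fold changes versus DMSO come from a linear model (Ct_gene ~ Ct_PSMB2 + plate + chemical). A hit is defined as COL1A1 and ACTA2 FC <0.5 (FDR <0.05) with PSMB2 between 0.2 and 2.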
For `CS(=O)(=O)CCNCc1ccc(-c2ccc3ncnc(Nc4ccc(OCc5cccc(F)c5)c(Cl)c4)c3c2)o1` (6.66667 µM), the “ACTA2 mRNA fold change” value amounted to 1.05. As for `C[C@@H](CN1CCC(n2c(=O)[nH]c3cc(Cl)ccc32)CC1)NC(=O)c1ccc2ccccc2c1` (33.3333 µM), the figure is 0.045; as for `CC1(C)CC(=O)c2c(C(F)(F)F)nn(-c3ccc(C(N)=O)c(N[C@H]4CC[C@H](OC(=O)CN)CC4)c3)c2C1` (33.3333 µM), 0.967.

On to `CN1CCC(=C2c3ccccc3C=Cc3ccccc32)CC1` [Cyproheptadine] (33.3333 µM), for which the “ACTA2 mRNA fold change” value was found to be 0.172. For `Cc1cccc(Nc2nc(-c3ccncc3)cs2)c1` (11.1 µM), the “ACTA2 mRNA fold change” value was found to be 1.07. The value for `CC#CCOC(=O)c1c(C)nc2sc3c(c2c1N)CCC(O)C3` (stereo not given) (33.3333 µM) was 0.806; that for `CN1CCC(Nc2ncc3ncnc(Nc4ccc(F)c(Cl)c4)c3n2)CC1` [BIBX 1382 dihydrochloride] (33.3333 µM) was 0.00877.

Regarding `C[C@@H]1CN(CCCn2c3ccccc3c3ccccc32)C[C@H](C)N1` [Rimcazole dihydrochloride] (33.3333 µM), the “ACTA2 mRNA fold change” value was found to be 0.0478. As for `CN1CCC(NC(=O)c2cc(-c3c(O)cc(O)cc3Oc3ccc([N+](=O)[O-])cc3)on2)CC1` (33.3333 µM), the figure is 1.25.

As for `CNCCCC12CCC(c3ccccc31)c1ccccc12` [Maprotiline hydrochloride] (33.3333 µM), the “ACTA2 mRNA fold change” value was found to be 0.0243.
